Growth inhibition data for 59 compounds are collected here from PubChem BioAssay AID371 (SRMLSC, 2006).

Among all 3,300 compounds or so, about 280 (8.5%) were called active.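 How the source made its calls: active means mean growth inhibition over the two runs of 50% or more; inactive means mean growth inhibition under 50%.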 For the sample, actives were picked, then their nearest neighbours and some compounds at random.

This assay is described as follows: A549 NSCLC cell proliferation inhibitors – ATP luminescence, human non-small cell lung line, primary screen (AID 371).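 Further: compound exposure lasted 72 h before the ATP read; 0% = untreated cell signal and 100% = no luminescence left.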 Particulars: at 10 µM, hits give high values.
As for `O=c1c(C=NCCN2CCNCC2)c(O)n(C2CCCCC2)c(=O)n1C1CCCCC1`, the growth inhibition was 82.3% (active).
Consider `Cc1c(N=Cc2c(O)n(CCc3ccc(F)cc3)c(=O)[nH]c2=O)c(=O)n(-c2ccccc2)n1C`, for which the growth inhibition was 12.3% (inactive).
The figure for `CCOc1ccccc1-n1c(O)c(C=Nc2c(C)n(C)n(-c3ccccc3)c2=O)c(=O)[nH]c1=O` is 0.12% (inactive); for `Cc1c(N=Cc2c(O)n(CCc3ccccc3)c(=O)[nH]c2=O)c(=O)n(-c2ccccc2)n1C` it is 79.2% (active).
In the case of `CCCCNC(=O)Nc1ccc(C(O)(C(=O)OC)C(F)(F)F)cc1` (centres undefined) it was -4.53% (inactive).
For `O=c1[nH]c(=O)n(Cc2ccco2)c(O)c1C=NCCN1CCOCC1`, the growth inhibition is 0.93% (inactive).
In the case of `CC(=O)OC1(c2ccc(C)cc2)CN2CCC1c1ccccc12` (centres undefined) it was 6.24% (inactive); in that of `CCOc1ccc(Cc2c(O)[nH]c(=O)[nH]c2=O)cc1`, -5.3% (inactive).
Consider `Clc1ccc(COC(Cn2ccnc2)c2ccc(Cl)cc2Cl)cc1` (centres undefined), for which the growth inhibition was 91.6% (active).
Take `CC(C)[C@@]1(NC(=O)[C@@H]2C=C3c4cccc5[nH]cc(c45)C[C@H]3N(C)C2)O[C@@]2(O)[C@@H]3CCCN3C(=O)[C@H](Cc3ccccc3)N2C1=O`: the growth inhibition was 35.2% (inactive).
In the case of `O=C(c1ccco1)C12CN3CN(CN(C3)C1)C2` it was -3.02% (inactive); in that of `C=CCn1c(O)c(C=Nc2ccc(N(CC)CC)cc2)c(=O)[nH]c1=O`, 4.7% (inactive); in that of `CCOCCN1CCC(OC(C)=O)C(C)C1` (centres undefined), 1.45% (inactive).
The figure for `Nc1c(C(=O)NCc2ccco2)c2nc3ccccc3nc2n1CCN1CCCCC1` is 91.8% (active); for `CCCCNC(=O)Nc1ccc(C(O)(C(=O)OCC)C(F)(F)F)cc1` (centres undefined) it is -3.41% (inactive).
The figure for `CN(C)CCOC(=O)c1cn(Cc2ccccc2)c2ccccc12` is 61.2% (active); for `CC(C)[C@H]1C(=O)N2CCC[C@H]2[C@]2(O)O[C@](NC(=O)[C@@H]3C=C4c5cccc6[nH]cc(c56)C[C@H]4N(C)C3)(C(C)C)C(=O)N12` it is 37.3% (inactive).
In the case of `Cc1c(N=Cc2c(O)n(Cc3ccco3)c(=O)[nH]c2=O)c(=O)n(-c2ccccc2)n1C`, the growth inhibition is -0.44% (inactive).
For `COCCOC(=O)c1c(N)n(Cc2ccco2)c2nc3ccccc3nc12`, the growth inhibition is 12.9% (inactive).
In the case of `CCOC(C(=O)OCC(O)CN(CC)CC)(c1ccccc1)c1ccccc1` (centres undefined) it was 15.7% (inactive); in that of `CCCCCCn1c(O)c(C=Nc2c(C)n(C)n(-c3ccccc3)c2=O)c(=O)[nH]c1=O`, 6.23% (inactive).
As for `CC1CCC(C(C)C)C(OP(N)(=O)c2ccccc2)C1` (centres undefined), the growth inhibition was 16.9% (inactive).
The figure for `O=c1[nH]c(=O)n(Cc2ccccc2)c(O)c1C=NCCN1CCNCC1` is 4.69% (inactive).
The figure for `CC1(C)NCCN2C(=O)CSC21` (centres undefined) is -1.76% (inactive); for `O=c1[nH]c(=O)n(CCc2ccccc2)c(O)c1C=NCCCn1ccnc1` it is -3.73% (inactive).
The figure for `CC(C)[C@@]1(NC(=O)[C@@H]2C[C@@H]3c4cccc5[nH]cc(c45)C[C@H]3N(C)C2)O[C@@]2(O)[C@@H]3CCCN3C(=O)[C@H](Cc3ccccc3)N2C1=O` is 85.1% (active); for `CC(C)OC(=O)c1c(N)n(Cc2ccco2)c2nc3ccccc3nc12` it is 18.6% (inactive).
For the compound `CCCCOCCCn1c(N)c(C(=O)OCCOC)c2nc3ccccc3nc21`, the growth inhibition was 23.4% (inactive).
In the case of `CCCCOCCCn1c(N)c(C(=O)OC(C)COC)c2nc3ccccc3nc21` (centres undefined) it was 36.6% (inactive); in that of `O=C(O)CCCc1ccc(N(CCCl)CCCl)cc1`, 50.8% (active).
For `Cn1c(O)c(C=NCCCNC2CCCCC2)c(=O)n(C)c1=O`, the growth inhibition was 0.52% (inactive).
Take `O=c1[nH]c(=O)n(Cc2ccccc2)c(O)c1C=NCCN1CCOCC1`: the growth inhibition is -6.38% (inactive).
In the case of `COc1cc2[nH]c(=O)n(-c3cccc(Cl)c3)c(=O)c2cc1OC` it was 3.67% (inactive); in that of `COc1ccc(Cn2c(O)c(C=NCCCn3ccnc3)c(=O)[nH]c2=O)cc1`, -7.41% (inactive); in that of `CC(=O)C1(c2ccccc2)CCNCC1`, 2.01% (inactive).
In the case of `Clc1ccc(CSC(Cn2ccnc2)c2ccc(Cl)cc2Cl)cc1` (centres undefined) it was 93.2% (active).
In the case of `O=c1[nH]c(=O)n(-c2cccc(Cl)c2)c(O)c1C=NCCN1CCCCC1` it was 4.68% (inactive); in that of `Cn1c(O)c(C(=O)c2ccccc2Cl)c(=O)n(C)c1=O`, 2.11% (inactive); in that of `OC(c1ccc(F)cc1)C(c1ccccc1)N1CCOCC1` (centres undefined), 7.16% (inactive).
On to `CCCN(CC#CCO)CCC`, for which the growth inhibition is 0.1% (inactive).
With `O=C(CCCN1CCC2(CC1)C(=O)NCN2c1ccccc1)c1ccc(F)cc1`, the growth inhibition was 54.1% (active).
The figure for `O=C1C2CCN(CC2)[C@@H]1Cc1ccc2ccccc2c1O` is 7.73% (inactive); for `CNCCc1nc(N)n[nH]1` it is 1.61% (inactive).
The figure for `CCCCCCn1c(O)c(C=NCCN2CCCCC2)c(=O)[nH]c1=O` is -5.08% (inactive); for `Clc1ccc(COC(Cn2ccnc2)c2ccc(Cl)cc2Cl)c(Cl)c1` (centres undefined) it is 92.5% (active).
In the case of `OC1(c2ccc(F)cc2)CCNC1` (centres undefined) it was -3.04% (inactive); in that of `C=CCC1(CN2CCCCCC2=O)C(=O)NC(=O)NC1=O`, 2.99% (inactive); in that of `c1ccc(Cn2ccnc2)cc1`, 8.97% (inactive).
For `O=C1c2ccccc2C(=O)N1Cc1nc2ccccc2c(=O)n1-c1cccnc1`, the growth inhibition was -0.22% (inactive).
In the case of `COCC(C)OC(=O)c1c(N)n(Cc2ccco2)c2nc3ccccc3nc12` (centres undefined) it was 14% (inactive).
In the case of `C=CCn1c(O)c(C=NCCN(C)C)c(=O)[nH]c1=O` it was 2.68% (inactive).
In the case of `CCCCCCn1c(O)c(C(C)=NC)c(=O)[nH]c1=O` it was 8.94% (inactive).
In the case of `CN1CCC(OC(=O)C2c3ccccc3Oc3ccccc32)CC1`, the growth inhibition was 13% (inactive).
In the case of `CC(C)(C)OC(=O)c1c(N)n(Cc2ccco2)c2nc3ccccc3nc12` it was 56.9% (active).
The figure for `Nc1c(C(=O)NCc2ccco2)c2nc3ccccc3nc2n1Cc1ccc(F)cc1` is 86.7% (active); for `CCOc1ccc(-n2c(O)c(C=Nc3ccc(N(CC)CC)cc3)c(=O)[nH]c2=O)cc1` it is 9.98% (inactive); for `O=c1[nH]c(=O)n(CCc2ccccc2)c(O)c1C=NCCN1CCNCC1` it is -7.13% (inactive).
The figure for `CCCC12CN3CN(C1)CC(CCC)(C3)C2O` (centres undefined) is -0.83% (inactive); for `CCOc1ccccc1-n1c(O)c(C=Nc2ccc(N(CC)CC)cc2)c(=O)[nH]c1=O` it is 45.4% (inactive).
